The list is not random: actives were taken first. Their share in the collection is about 2.8%.
SNCA viab count: reduces viability of HEK-293 SNCA reporter cells; Potency, µM (highest dose often 57.1 µM), without a hit: top-dose activity change, negative = cytotoxicity, usual class: cytotoxic; 150,000 compounds, 0.12% hits; HEK-293-SNCA-luc viability, GF-AFC fluorescence, 24 h; AID 1671193;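 note: potency is the fitted concentration of half-maximal effect; 0% = DMSO-treated cells and -100% = medium-only wells without cells; nearly all actives have a fitted effect of over 30% in size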
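HEK-293-SNCA-luc cells (1500/well) plated 24 h, then exposed 24 h to a dilution series; GF-AFC added 30 min at 37C, fluorescence 405/540 nm; normalised to medium-only and DMSO wells, Hill fit.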
KDM5B inhibitor: KDM5B demethylase inhibition; KDM5B demethylase, FDH-coupled NADH fluorescence (FDH is formaldehyde dehydrogenase); Potency, µM (series often up to 57.7 µM), hits mostly inhibitors; 220,000 compounds, 2.6% hits; note: potency is the fitted concentration of half-maximal effect; 0% is about no effect; nearly all actives have a fitted effect of over 70% in size
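KDM5BΔAP (200 nM final) in 50 mM HEPES pH 7.5, 0.01% Tween-20 was preincubated 10 min at RT with compound over a concentration range. Substrate mix (H3K4me3 12.5 µM, α-KG 25 µM, Fe²⁺, ascorbate, NAD⁺, FDH) was added, and NADH fluorescence change over 30 min gave dose-response curves.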
SNCA expr inh: SNCA gene expression inhibition. HEK-293 SNCA-luciferase knock-in, luminescence, 24 h. Potency, µM (titrated, usually from 57.2 µM), inactives show top-dose activity change, negative = inhibition, hits mostly inhibitors. 140,000 compounds, 0.17% hits. AID 1671194;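 note: potency is the fitted concentration of half-maximal effect; plate controls were DMSO cells for no effect and cell-free wells for full effect; nearly all actives have a fitted effect of over 45% in size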
IP6K1 inhibitor: inhibitors of human IP6K1 | AID 1645851 | activity change, % (series mostly up to about 58 µM) | Q92551 | IP6K1 kinase, ADP-Glo luminescence, 2 h; hits give low values | 140,000 compounds, 0.81% hits; in the data active = activity change below about -25%; note: % is set by controls: 0 for no effect and ±100 for the full control effect
Target sequence (Q92551 whole entry, looked up): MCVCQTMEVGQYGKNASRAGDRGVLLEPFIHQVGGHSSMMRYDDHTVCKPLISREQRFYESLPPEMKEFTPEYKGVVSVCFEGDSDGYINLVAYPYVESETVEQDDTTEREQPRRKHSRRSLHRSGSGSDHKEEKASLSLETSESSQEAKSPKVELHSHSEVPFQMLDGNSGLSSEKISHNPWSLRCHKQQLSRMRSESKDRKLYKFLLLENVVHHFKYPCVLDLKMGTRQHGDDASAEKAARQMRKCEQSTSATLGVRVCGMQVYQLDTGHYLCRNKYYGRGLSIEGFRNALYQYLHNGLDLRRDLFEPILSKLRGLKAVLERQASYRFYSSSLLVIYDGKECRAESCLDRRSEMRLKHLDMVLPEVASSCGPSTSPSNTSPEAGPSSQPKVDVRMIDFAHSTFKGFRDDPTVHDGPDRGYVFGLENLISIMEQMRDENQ
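ADP-Glo luminescence measures ADP made by human IP6K1 during a 2 h RT reaction with ATP/IP6 (mix at 1.3 mM/130 uM); top library doses 57.5 and 19.1 uM final.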
* marks the source's active call; other numbers are inactive results; i = inactive; u = inconclusive; x = not tested or not shown; [ ] = dose if it differs, or a comment. Unless noted, calls come from the whole dose curve; as a rule, active = well fitted curve in the direction sought with a large enough effect; inconclusive = small, poorly fitted or top-dose-only effect, or another doubt; inactive = no such curve, though single readings can be large; an effect the other way counts as inactive or inconclusive.

SMILES | SNCA viab count | KDM5B inhibitor | SNCA expr inh | IP6K1 inhibitor
O=C(Cc1ccc(F)cc1)N1CCN(c2nccc(Nc3ccccc3F)n2)CC1 | 1%[12.5 µM] | x | u | 7
COC[C@@H]1CN(c2cnccn2)C[C@H]1C(=O)NCc1c(C)n[nH]c1C | 4% | 20µM* | 6% | 13
Cn1cc(C(=O)N2CCN(S(=O)(=O)c3ccc(Br)cc3)CC2)c2ccccc21 | x | i | x | x
O=C(c1cccc2[nH]ccc12)N1CC[C@@H]2COCCN(Cc3cccnc3)[C@@H]2C1 | -4% | 18µM* | 1% | -1
Cc1ccc2c(C(=O)N3CCN(CC(C)C)CC3)cc(NC(=O)C3CCC3)cc2n1 | 10% | 22µM* | -28% | 23
CCCc1noc(-c2cccn3c(CNC(=O)c4ccco4)nnc23)n1 | -13% | 25µM* | -5% | -3
COc1cc(-c2ccnc3nc(-c4ccco4)nn23)cc(OC)c1OC | -3% | 25µM* | 13% | -8
O=C(c1ccc(Cl)cc1)N1CCC([C@@H]2CNC[C@H]2CO)CC1 | -5%[12.5 µM] | i | 19% | 16
CC(C)Cc1cc(C(=O)N[C@H](C2CCNCC2)C2CC(O)C2)nc(N)n1 (stereo partly drawn) | 6% | 22µM* | -11% | 14
CCCCc1nn(CC(=O)NC[C@H]2CCc3ccccc3O2)c(=O)n1CC | 1% | i | -5% | 12
O=C(Nc1ccc(Cl)cc1Cl)c1ccn2cncc2c1 | -4%[87.6 µM] | 35µM* | 64%[87.6 µM] | 0
Cc1oc(-c2ccccc2)nc1Cn1ccn2nc3c(c2c1=O)CCCC3 | 2% | 28µM* | -4% | -6
COc1ccccc1-n1cc(C(=O)N2CCC3(CCNC(=O)CC3)CC2)cn1 | 2% | i | 44% | -11
CCCCN1C(=O)NC(c2ccccc2OC(F)F)C(C(=O)OCC)=C1C (stereo not drawn) | x | i | x | x
CCOc1ccccc1N(CC)C(=O)Cn1nc(Cc2ccncc2)c2ccccc2c1=O | x | i | x | x
CCc1cccc(C)c1NC(=O)c1nn(Cc2ccccc2)c(=O)c2ccccc12 | x | i | x | x
C=Cc1ccc(Cn2c(C(=O)O)c(CNCCc3ccccc3)c3ccc(C)cc32)cc1 | 28µM* | u | u | -4
FC(F)(F)c1ccc2nc([C@H]3CCN(C4CCCCC4)C3)[nH]c2c1 | -22%[87.6 µM] | u | 48%[87.6 µM] | 7
COc1ccc(-c2nnc3ccc(NCC(C)C)nn23)nc1 | -11%[87.6 µM] | 35µM* | -3%[87.6 µM] | -16
O=C(NC1CC1)c1nc(-c2cccc(C(F)(F)F)c2)c2cnccn12 | 13% | i | 3% | 1
Cc1noc(C)c1CC(=O)N[C@@H]1CN(c2ccccn2)C[C@H]1CN(C)C | -3% | 32µM* | 2% | 3
COCc1nc2nccc(-c3ccc4c(c3)OCCCO4)n2n1 | -3% | 18µM* | 13% | 6
O=C(NCC(=O)N1CCCCC1)c1cccc(-c2ccsc2)c1 | 4%[87.6 µM] | x | 117%[87.6 µM] | 0
COC(=O)NC1CCN(c2nc3ncccc3o2)CC1 | 1%[87.6 µM] | 35µM* | 11%[87.6 µM] | -10
CC(C)(C)c1ccc(C(=O)Nc2nc3c(s2)C[C@@H]2[C@](C)(CO)[C@H](O)CC[C@@]2(C)[C@@H]3CC(=O)N2CCOCC2)cc1 | -5% | 28µM* | 0% | -8
SMILES | SNCA viab count | KDM5B inhibitor | SNCA expr inh | IP6K1 inhibitor
COCC(=O)Nc1ccc(-c2noc([C@@H]3CCCN3Cc3ccc(OC(F)(F)F)cc3)n2)cn1 | -9% | i | 7% | 13
CCc1ccc(NC(=O)CN(c2cc(C)cc(C)c2)S(=O)(=O)c2c(C)[nH]c(=O)[nH]c2=O)cc1 | -6% | i[11.5 µM] | 8% | -15
Cc1cc(/C=N/O)c(C)n1-c1ccncc1 | x | i | x | x
COc1ccc(-c2ccnc3nc(C4CC4)nn23)c(F)c1 | -2% | 25µM* | u | -5
N#Cc1cccnc1N1CCN(Cc2cn(-c3ccccc3)nn2)CC1 | -2% | 22µM* | -12% | -12
N#Cc1cccc(-c2cn3c(n2)N(C(=O)c2cnccn2)CCC3)c1 | 1% | u | 37% | 8
Cc1cc(CN2CCC3(CC2)CN(c2ncccn2)CC3CO)n(C)n1 (stereo not drawn) | 0% | 32µM* | -10% | 11
NC(=O)c1cccc2[nH]c([C@H]3CCN(Cc4cccc(Cl)c4)C3)nc12 | -25%[87.6 µM] | 35µM* | -2%[87.6 µM] | 14
Cc1ccc(-c2ccc3nnc(CNC(=O)Cc4ccc(F)cc4)n3n2)cc1C | 5% | u | -18% | -12
COc1ccc(-c2cc(-c3cccc(NC(C)=O)c3)cn3cncc23)cn1 | -7%[87.6 µM] | u | 9%[87.6 µM] | -12
COc1cccc(Nc2ccc3c(n2)C(C)(C(=O)NCc2cccs2)CN(C)C3)c1 (stereo not drawn) | -20%[87.6 µM] | 28µM* | -4%[87.6 µM] | -8
Cc1noc2c(-c3cccnc3NCCCn3ccnc3)cc(-c3ccccc3)nc12 | -26%[87.6 µM] | 35µM* | u | -13
O=C1NC2(CCN(C(=O)OCc3ccccc3)C2)N=C1c1ccccn1 (stereo not drawn) | 7% | 25µM* | -3% | 3
O=C(NCCC1CCN(C(=O)Nc2cc(F)cc(F)c2)CC1)c1ccc(F)cc1 | 4% | i | 49% | -9
C1CC(COCCc2noc(C3CNC3)n2)CCO1 | 4.5µM* | u | u | 0
Cc1cc(COc2ccc(C(=O)c3ccc(Cl)cc3)cc2)no1 | x | i | x | x
O=C(NCCc1ccc(Cl)cc1)c1nc2sccn2c1-c1cccnc1 | 6% | x | 23% | 17
COCCNC(=O)N[C@@H]1CN(c2ncccn2)C[C@H]1CN(C)C | 11% | 22µM* | 4% | 9
COc1cccc(CCC(=O)NC(C)C(=O)N2CCN(c3ccccn3)CC2)c1 (stereo not drawn) | -10% | 22µM* | -8% | 2
CO/N=C(/C(=O)N[C@@H]1C(=O)N2C(C(=O)OCOC(=O)C(C)(C)C)=C(C)CS[C@H]12)c1csc(N)n1 | -13%[23.9 µM] | x | -24%[25.6 µM] | 14
COCCNC(=O)C1(C)CCc2cnc(NCc3ccccc3)nc21 (stereo not drawn) | 2%[87.6 µM] | 35µM* | u | -6
Cc1noc(-c2ccc(OC3CN(C(=O)c4cccc5[nH]ccc45)C3)cc2)n1 | -17% | 28µM* | 61% | 4
CN(C)C(=O)C(Cl)c1ccccc1 (stereo not drawn) | x | i | x | x
COc1ccc(C(=O)Nc2nc3c(s2)C[C@@H]2[C@](C)(CO)[C@H](O)CC[C@@]2(C)[C@@H]3CC(=O)N2CCOCC2)cc1 | 3% | u | 64% | 16
COCc1cccc(-c2ccc3ncn(-c4ccc(F)cc4F)c(=O)c3n2)c1 | 3%[87.6 µM] | 32µM* | 12%[87.6 µM] | 7
SMILES | SNCA viab count | KDM5B inhibitor | SNCA expr inh | IP6K1 inhibitor
O=C(CN1CCN(Cc2ccccn2)CC1)Nc1cccc2nsnc12 | x | i | x | x
CCn1nccc1C(=O)N1CCC(Nc2nccnc2OC)CC1 | 6% | 28µM* | -16% | 0
O=Cc1cccc(-c2ccc(C(=O)O)o2)c1 | 4%[87.6 µM] | 126µM* | 27%[87.6 µM] | -20
COc1cccc(CC2(CO)CCCN(c3ccc(-c4nccn4C)nn3)C2)c1 (stereo not drawn) | u | 20µM* | -13% | 5
CC1(C(=O)NCCN2CCOCC2)CCc2cnc(NCc3ccccc3)nc21 (stereo not drawn) | 7%[87.6 µM] | u | -11%[87.6 µM] | -4
COc1ccc(-c2nc(C3CC(=O)N(c4ccc(C)cc4)C3)no2)c(OC)c1 (stereo not drawn) | -8% | 25µM* | u | 0
COc1ccc(Cl)cc1NC(=O)CCC1CCCN(c2ccc(C(F)(F)F)cn2)C1 (stereo not drawn) | 0% | 28µM* | -19% | 8
CCc1cnc(N2CCC(COc3ccc4c(cnn4CCC(=O)O)c3)CC2)nc1 | -17%[87.6 µM] | 40µM* | -14%[87.6 µM] | -2

Assay outcomes as filed in PubChem BioAssay.
